In PubChem BioAssay (Tox21):
Calls of active or inactive are those of the source. A call without a number means that no potency is given here. Calls come from the whole dose curve.

Molecular target: Estrogen receptor (Homo sapiens) (UniProt P03372)
Experiment: qHTS assay to identify small molecule agonists of the estrogen receptor alpha (ER-alpha) signaling pathway in the presence of an antagonist (AID 1259383); note: top concentration of the series differs between compounds; nearly all actives have a fitted effect of over 15% in size
Conditions: VM7Luc4E2 cells, ERE-luciferase, +ICI-182,780, 22 h; series mostly up to 92.4 µM
How it was run: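 Quantitative HTS confirmation: compounds titrated at 15 concentrations onto estrogen-deprived VM7Luc4E2 cells carrying a four-ERE luciferase construct, with ICI-182,780 present at 10.0nM final. Signal is luminescence after 22hr exposure.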

Chain of Estrogen receptor (Homo sapiens) (P03372 whole entry, looked up): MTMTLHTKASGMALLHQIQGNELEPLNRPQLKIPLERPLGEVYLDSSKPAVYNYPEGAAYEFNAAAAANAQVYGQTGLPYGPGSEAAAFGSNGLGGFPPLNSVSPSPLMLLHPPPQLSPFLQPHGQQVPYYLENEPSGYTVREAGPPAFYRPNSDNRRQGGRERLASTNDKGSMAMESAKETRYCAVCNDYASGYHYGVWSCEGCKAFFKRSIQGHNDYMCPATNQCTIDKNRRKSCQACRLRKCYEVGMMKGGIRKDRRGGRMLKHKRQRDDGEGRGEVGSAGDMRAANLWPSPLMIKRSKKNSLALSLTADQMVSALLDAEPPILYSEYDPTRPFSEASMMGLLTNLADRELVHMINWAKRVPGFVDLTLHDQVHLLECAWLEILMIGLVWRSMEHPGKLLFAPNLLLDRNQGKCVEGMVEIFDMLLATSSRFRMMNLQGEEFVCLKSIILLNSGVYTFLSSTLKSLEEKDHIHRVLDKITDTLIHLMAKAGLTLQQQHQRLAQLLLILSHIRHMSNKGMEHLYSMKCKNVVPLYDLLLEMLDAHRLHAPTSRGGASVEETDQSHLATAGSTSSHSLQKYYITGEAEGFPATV

Row | Compound | Potency
1 | C=CC(=O)[O-].C=CC(=O)[O-].[Zn+2] | inactive
2 | CC[C@]1(O)C[C@H]2CN(CCc3c([nH]c4ccccc34)[C@@](C(=O)OC)(c3cc4c(cc3OC)N(C=O)[C@H]3[C@@](O)(C(=O)OC)[C@H](OC(C)=O)[C@]5(CC)C=CCN6CC[C@]43[C@@H]65)C2)C1 | inactive
3 | CN1C(=O)N(c2ccccc2Br)Cc2cnc(Nc3ccc4c(c3)OCC(CO)O4)nc21 (stereo not drawn) | inactive
4 | CCOC(=O)c1ccccc1C(=C1C=C(Br)C(=O)C(Br)=C1)c1cc(Br)c(O)c(Br)c1 | inactive
5 | CCOC(=O)[C@H](CCc1ccccc1)N[C@@H](C)C(=O)N(CC(=O)O)C1Cc2ccccc2C1 | inactive
6 | CC(=O)NC1(c2cccc(F)c2)CCN(CC[C@@]2(c3ccc(Cl)c(Cl)c3)CN(c3ccccc3)C(=O)CO2)CC1 | inactive
7 | Brc1cc2ccccc2c2ccccc12 | inactive
8 | CN1CCCN=C1COC(=O)C(O)(c1ccccc1)C1CCCCC1 (stereo not drawn) | inactive
9 | O=C1c2ccccc2C(=O)N1CCc1noc(-c2ccc(CN3CCCCCC3)s2)n1 | inactive
10 | OCCN1CCN(CCCN2c3ccccc3Sc3ccc(Cl)cc32)CC1 | inactive
11 | CCCCCC#CC(=O)OC | inactive
12 | C[C@H]1c2cccc(O)c2C(O)=C2C(=O)[C@]3(O)C(O)=C(C(N)=O)C(=O)[C@@H](N(C)C)[C@@H]3[C@@H](O)[C@@H]21 | inactive
13 | CCC(=O)C1CC(C(C)C)CC=C1C (stereo not drawn) | inactive
14 | CN1CC(=O)N2[C@H](c3ccc4c(c3)OCO4)c3[nH]c4ccccc4c3C[C@@H]2C1=O | inactive
15 | COc1cc(N)c(Cl)cc1C(=O)NC1CCN(CCCOc2ccc(F)cc2)CC1OC (stereo not drawn) | inactive
16 | O=C=Nc1ccc(Cl)c(Cl)c1 | inactive
17 | N#[N+]c1ccc2c(S(=O)(=O)[O-])cccc2c1O | inactive

Row | Compound | Potency
18 | C=C1c2cccc(O)c2C(O)=C2C(=O)[C@]3(O)C(O)=C(C(N)=O)C(=O)[C@@H](N(C)C)[C@@H]3[C@@H](O)[C@H]12 | inactive
19 | CN1CCCC(n2nc(Cc3ccc(Cl)cc3)c3ccccc3c2=O)CC1 (stereo not drawn) | inactive
20 | Cc1ccc(Cl)c(Nc2ccccc2C(=O)O)c1Cl | inactive
21 | CCOC(=O)c1ccc(OCCN2C[C@H](O)[C@@H](O)[C@H](O)[C@H]2CO)cc1 | inactive
22 | C/C=C/C=C/C=O | inactive
23 | CC1(C)S[C@@H]2[C@H](NC(=O)C(c3ccccc3)S(=O)(=O)O)C(=O)N2[C@H]1C(=O)O (stereo partly drawn) | inactive
24 | OCCOCC#CCOCCO | inactive
25 | O=C(OCC(O)CO)c1ccccc1Nc1ccnc2cc(Cl)ccc12 (stereo not drawn) | inactive
26 | C=C(C)[C@@H]1CCC2=CCC[C@@H](C)[C@]2(C)C1 | inactive
27 | CC(C)C[C@H](NC(=O)[C@H](CCc1ccccc1)NC(=O)CN1CCOCC1)C(=O)N[C@@H](Cc1ccccc1)C(=O)N[C@@H](CC(C)C)C(=O)[C@@]1(C)CO1 | inactive
28 | O=[N+]([O-])c1cc(C2CCCCC2)c(O)c([N+](=O)[O-])c1 | inactive
29 | CCOC(C)=O | inactive
30 | C1C[C@@H]2[C@H]3CC[C@H](C3)[C@@H]2C1 | inactive
31 | O=c1[nH]ncc2ccccc12 | inactive
32 | COc1cc(C(=O)NC2CCN(C)CC2)ccc1Nc1ncc2c(n1)N(C1CCCC1)CC(F)(F)C(=O)N2C | inactive
33 | COc1ccccc1Oc1c(NS(=O)(=O)c2ccc(C(C)(C)C)cc2)nc(-c2ncccn2)nc1OCCO | inactive
